Values joined by “and” are separate entries in the source; they are usually repeats but may differ in a detail not shown here. Equal values may be shown once. The campaign covered roughly 5,500 compounds. About 2,000 (36%) were called active. Inconclusive results (about 18%) are left out. No stated cut-off is given here; in the data, active means normalized growth mostly below about 0.91 (no sharp cut-off); inconclusive means no clear call, values can overlap the other calls; inactive means mostly above about 0.92. This is one part of the list.
Assay: chemical genetic growth profiling, strain panel (AID 1159580);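 further: tested at 20 µM; growth read once vehicle control cultures reached saturation at 30 °C; 1 = growth at the plate median or of vehicle wells; lower values mean less growth of the strain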
Conditions: S. cerevisiae deletion strains, growth OD

Measured: normalized growth

CCCN1C[C@H](CSC)C[C@@H]2c3cccc4[nH]cc(c34)C[C@H]21
inactive: locus YAL013W, strain DEP1, hits give low values 0.997 | locus YAL021C, strain ccr4, hits give low values 0.978 | locus YAL026C, strain drs2, hits give low values 1.02 | locus YAL030W, strain snc1, hits give low values 1.02 | locus YBL061C, strain skt5, hits give low values 1.01 | locus YBR009C, strain hhf1, hits give low values 1.02 | locus YBR021W, strain FUR4, hits give low values 0.965 | locus YBR023C, strain chs3, hits give low values 0.998 | locus YBR171W, strain sec66, hits give low values 1.02 | locus YBR229C, strain ROT2, hits give low values 1 | locus YBR231C, strain swc5, hits give low values 1.01 | locus YBR279W, strain paf1, hits give low values 0.996 | locus YCL011C, strain gbp2, hits give low values 1.02 | locus YCL016C, strain dcc1, hits give low values 1.01 | locus YCL029C, strain bik1, hits give low values 1.02 | locus YCL069W, strain vba3, hits give low values 1.01 | locus YCR088W, strain abp1, hits give low values 1.01 | locus YDL005C, strain med2, hits give low values 0.994 | locus YDL035C, strain GPR1, hits give low values 0.992 | locus YDL040C, strain nat1, hits give low values 0.996 | locus YDL074C, strain BRE1, hits give low values 0.975 | locus YDL101C, strain DUN1, hits give low values 0.992 | locus YDL134C, strain PPH21, hits give low values 1.01 | locus YDL185W, strain tfp1, hits give low values 1.02 | locus YDL192W, strain arf1, hits give low values 1.02 | locus YDR001C, strain nth1, hits give low values 1.01 | locus YDR069C, strain doa4, hits give low values 0.994 | locus YDR101C, strain arx1, hits give low values 1 | locus YDR137W, strain rgp1, hits give low values 1.1 | locus YDR150W, strain NUM1, hits give low values 0.989 | locus YDR159W, strain sac3, hits give low values 0.989 | locus YDR162C, strain NBP2, hits give low values 0.97 | locus YDR195W, strain ref2 1.03 | locus YDR297W, strain sur2, hits give low values 1.01 | locus YDR318W, strain mcm21, hits give low values 1.03 | locus YDR334W, strain swr1, hits give low values 1.02 | locus YDR335W, strain msn5, hits give low values 1.02 | locus YDR388W, hits give low values 1.02 | locus YDR392W, strain spt3, hits give low values 1.02 | locus YDR502C, strain sam2, hits give low values 1.01 | locus YEL003W, strain gim4, hits give low values 1.01 | locus YEL037C, strain rad23, hits give low values 1.01 | locus YEL061C, strain CIN8 (second series), hits give low values 1.02 | locus YEL061C, strain CIN8, hits give low values 0.999 | locus YER015W, strain faa2, hits give low values 1.01 | locus YER016W, strain bim1, hits give low values 1.02 | locus YER110C, hits give low values 1.02 | locus YER111C, strain swi4, hits give low values 1.01 | locus YER155C, strain BEM2 (second series), hits give low values 0.999 | locus YER155C, strain BEM2, hits give low values 1 | locus YER167W, strain BCK2, hits give low values 1 | locus YFR010W, strain ubp6, hits give low values 0.987 | locus YGL078C, strain dbp3, hits give low values 1.01 | locus YGL086W, strain mad1, hits give low values 1.02 | locus YGL167C, strain pmr1, hits give low values 1.02 | locus YGL173C, strain kem1, hits give low values 1 | locus YGL227W, strain vid30, hits give low values 1.01 | locus YGL240W, strain doc1, hits give low values 0.991 | locus YGL248W, strain PDE1, hits give low values 0.998 | locus YGL253W, strain hxk2, hits give low values 1.01 | locus YGR078C, strain PAC10, hits give low values 0.988 | locus YGR135W, strain pre9, hits give low values 0.985 | locus YGR229C, strain SMI1, hits give low values 0.984 | locus YGR252W, strain gcn5, hits give low values 1.06 | locus YHR013C, strain ard1, hits give low values 1 | locus YHR027C, strain rpn1, hits give low values 1.02 | locus YHR030C, strain SLT2, hits give low values 1.01 and 1.02 | locus YHR079C, strain IRE1 (second series), hits give low values 1.01 | locus YHR079C, strain IRE1, hits give low values 1.04 | locus YHR094C, strain hxt1, hits give low values 1.02 | locus YHR129C, strain ARP1, hits give low values 1 | locus YHR142W, strain chs7, hits give low values 1.02 | locus YHR200W, strain rpn10, hits give low values 1.01 | locus YIL066C, strain RNR3, hits give low values 1.01 | locus YIL073C, strain SPO22, hits give low values 1.08 | locus YIL125W, strain kgd1, hits give low values 1 | locus YIR030C, strain dcg1, hits give low values 1.01 | locus YJL092W, strain hpr5, hits give low values 1.01 | locus YJL095W, strain BCK1 (second series), hits give low values 1.01 | locus YJL095W, strain BCK1, hits give low values 0.975 and 1.04 | locus YJL115W, strain asf1, hits give low values 1.02 | locus YJL129C, strain trk1, hits give low values 1.03 | locus YJL134W, strain LCB3, hits give low values 0.993 | locus YJL154C, strain vps35, hits give low values 1.01 | locus YJL164C, strain tpk1, hits give low values 1.01 | locus YJL166W, strain qcr8, hits give low values 1.01 | locus YJL168C, strain set2, hits give low values 1.03 | locus YJL187C, strain SWE1 (second series), hits give low values 1 | locus YJR043C, strain POL32, hits give low values 1 | locus YJR066W, strain TOR1, hits give low values 0.985 | locus YJR075W, strain HOC1, hits give low values 0.98
